Source: PubChem BioAssay AID1159580 (chemical genetic matrix, 2015)
Values joined by “and” are separate entries in the source; they are usually repeats but may differ in a detail not shown here. Equal entries are not always repeated. Out of some 5,500 compounds screened, about 2,000 (36%) were called active. Not shown: some 18% with an inconclusive outcome. No stated cut-off is given here; in the data, active means normalized growth mostly below about 0.91 (no sharp cut-off); inconclusive means no clear call, values can overlap the other calls; inactive means mostly above about 0.92. The list shows a part of the results.

Test: chemical genetic growth profiling, strain panel (AID 1159580);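 further: tested at 20 µM; growth read once vehicle control cultures reached saturation at 30 °C; 1 = growth at the plate median or of vehicle wells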
Settings: growth OD

Measured: normalized growth

CN1C(C)(C)CCCC1(C)C
inactive: S. cerevisiae deletion strains, locus YAL013W, strain DEP1, stronger effect = lower value 1.02 and 1.01 | S. cerevisiae deletion strains, locus YAL040C, strain CLN3, stronger effect = lower value 1.07 | S. cerevisiae deletion strains, locus YBR021W, strain FUR4, stronger effect = lower value 1.01 | S. cerevisiae deletion strains, locus YBR229C, strain ROT2, stronger effect = lower value 1.02 | S. cerevisiae deletion strains, locus YCL029C, strain bik1, stronger effect = lower value 0.988 | S. cerevisiae deletion strains, locus YCL061C, strain MRC1 (second series), stronger effect = lower value 0.994 | S. cerevisiae deletion strains, locus YDL035C, strain GPR1, stronger effect = lower value 1.02 | S. cerevisiae deletion strains, locus YDL074C, strain BRE1, stronger effect = lower value 1.06 | S. cerevisiae deletion strains, locus YDL101C, strain DUN1, stronger effect = lower value 1.02 | S. cerevisiae deletion strains, locus YDL134C, strain PPH21, stronger effect = lower value 1.02 | S. cerevisiae deletion strains, locus YDL185W, strain tfp1, stronger effect = lower value 0.993 | S. cerevisiae deletion strains, locus YDL192W, strain arf1, stronger effect = lower value 0.978 | S. cerevisiae deletion strains, locus YDR101C, strain arx1, stronger effect = lower value 0.969 | S. cerevisiae deletion strains, locus YDR150W, strain NUM1, stronger effect = lower value 1.02 and 1 | S. cerevisiae deletion strains, locus YDR162C, strain NBP2, stronger effect = lower value 1.04 | S. cerevisiae deletion strains, locus YDR318W, strain mcm21, stronger effect = lower value 0.99 | S. cerevisiae deletion strains, locus YDR363W, strain ESC2, stronger effect = lower value 0.997 | S. cerevisiae deletion strains, locus YDR388W, stronger effect = lower value 0.998 | S. cerevisiae deletion strains, locus YDR502C, strain sam2, stronger effect = lower value 1.02 | S. cerevisiae deletion strains, locus YEL061C, strain CIN8, stronger effect = lower value 1.02 | S. cerevisiae deletion strains, locus YER002W, strain NOP16, stronger effect = lower value 1.02 | S. cerevisiae deletion strains, locus YER110C, stronger effect = lower value 0.992 | S. cerevisiae deletion strains, locus YER155C, strain BEM2, stronger effect = lower value 1.02 | S. cerevisiae deletion strains, locus YER167W, strain BCK2, stronger effect = lower value 1.02 | S. cerevisiae deletion strains, locus YGL078C, strain dbp3, stronger effect = lower value 1.01 | S. cerevisiae deletion strains, locus YGL086W, strain mad1, stronger effect = lower value 0.996 | S. cerevisiae deletion strains, locus YGL248W, strain PDE1, stronger effect = lower value 1.03 | S. cerevisiae deletion strains, locus YGR078C, strain PAC10, stronger effect = lower value 1.04 | S. cerevisiae deletion strains, locus YGR135W, strain pre9, stronger effect = lower value 1.01 | S. cerevisiae deletion strains, locus YGR229C, strain SMI1, stronger effect = lower value 1.03 and 0.995 | S. cerevisiae deletion strains, locus YGR252W, strain gcn5, stronger effect = lower value 0.907 | S. cerevisiae deletion strains, locus YHR030C, strain SLT2, stronger effect = lower value 1.01 | S. cerevisiae deletion strains, locus YHR079C, strain IRE1 (second series), stronger effect = lower value 0.988 | S. cerevisiae deletion strains, locus YHR094C, strain hxt1, stronger effect = lower value 1 | S. cerevisiae deletion strains, locus YHR129C, strain ARP1, stronger effect = lower value 1.01 | S. cerevisiae deletion strains, locus YHR200W, strain rpn10, stronger effect = lower value 0.997 | S. cerevisiae deletion strains, locus YIL066C, strain RNR3, stronger effect = lower value 1.03 | S. cerevisiae deletion strains, locus YIL073C, strain SPO22, stronger effect = lower value 0.991 | S. cerevisiae deletion strains, locus YIL125W, strain kgd1, stronger effect = lower value 1.01 | S. cerevisiae deletion strains, locus YIR030C, strain dcg1, stronger effect = lower value 0.999 | S. cerevisiae deletion strains, locus YJL095W, strain BCK1, stronger effect = lower value 1.03 | S. cerevisiae deletion strains, locus YJL134W, strain LCB3, stronger effect = lower value 1.01 | S. cerevisiae deletion strains, locus YJL168C, strain set2, stronger effect = lower value 0.993 | S. cerevisiae deletion strains, locus YJL187C, strain SWE1 (second series), stronger effect = lower value 1.04 | S. cerevisiae deletion strains, locus YJR043C, strain POL32, stronger effect = lower value 1 | S. cerevisiae deletion strains, locus YJR075W, strain HOC1, stronger effect = lower value 1.02 | S. cerevisiae deletion strains, locus YKL009W, strain mrt4, stronger effect = lower value 0.962 | S. cerevisiae deletion strains, locus YKL068W, stronger effect = lower value 1 | S. cerevisiae deletion strains, locus YKL085W, strain MDH1 (second series), stronger effect = lower value 1.01 | S. cerevisiae deletion strains, locus YKL085W, strain MDH1, stronger effect = lower value 1.01 | S. cerevisiae deletion strains, locus YKL190W, strain CNB1, stronger effect = lower value 1.01 | S. cerevisiae deletion strains, locus YKR001C, strain vps1, stronger effect = lower value 0.994 | S. cerevisiae deletion strains, locus YLR039C, strain RIC1, stronger effect = lower value 1.03 | S. cerevisiae deletion strains, locus YLR058C, strain SHM2, stronger effect = lower value 1.02 | S. cerevisiae deletion strains, locus YLR102C, strain apc9, stronger effect = lower value 0.998 | S. cerevisiae deletion strains, locus YLR262C, strain YPT6, stronger effect = lower value 1.02 | S. cerevisiae deletion strains, locus YLR268W, strain sec22, stronger effect = lower value 1.01 | S. cerevisiae deletion strains, locus YLR330W, strain CHS5, stronger effect = lower value 1.01 | S. cerevisiae deletion strains, locus YLR342W, strain FKS1 (second series), stronger effect = lower value 0.996 | S. cerevisiae deletion strains, locus YLR371W, strain rom2, stronger effect = lower value 0.984 | S. cerevisiae deletion strains, locus YLR418C, strain cdc73, stronger effect = lower value 1 | S. cerevisiae deletion strains, locus YML016C, strain PPZ1, stronger effect = lower value 1.02 | S. cerevisiae deletion strains, locus YML032C, strain rad52, stronger effect = lower value 0.995 | S. cerevisiae deletion strains, locus YML124C, strain tub3, stronger effect = lower value 1 | S. cerevisiae deletion strains, locus YMR078C, strain ctf18, stronger effect = lower value 0.999 | S. cerevisiae deletion strains, locus YMR223W, strain ubp8, stronger effect = lower value 0.983 | S. cerevisiae deletion strains, locus YMR263W, strain SAP30, stronger effect = lower value 1.03 | S. cerevisiae deletion strains, locus YMR307W, strain GAS1, stronger effect = lower value 1.04 | S. cerevisiae deletion strains, locus YNL067W, strain RPL9B, stronger effect = lower value 1.03 | S. cerevisiae deletion strains, locus YNL128W, strain TEP1, stronger effect = lower value 1.03 | S. cerevisiae deletion strains, locus YNL153C, strain GIM3, stronger effect = lower value 1.04 and 1.01 | S. cerevisiae deletion strains, locus YNL175C, strain NOP13, stronger effect = lower value 1 | S. cerevisiae deletion strains, locus YNL197C, strain WHI3, stronger effect = lower value 1 | S. cerevisiae deletion strains, locus YNL224C, strain SQS1, stronger effect = lower value 1.01 | S. cerevisiae deletion strains, locus YNL233W, strain BNI4, stronger effect = lower value 1.04 | S. cerevisiae deletion strains, locus YNL250W, strain rad50, stronger effect = lower value 1 | S. cerevisiae deletion strains, locus YNL271C, strain bni1, stronger effect = lower value 0.99 | S. cerevisiae deletion strains, locus YNL298W, strain CLA4, stronger effect = lower value 0.996 | S. cerevisiae deletion strains, locus YNL307C, strain MCK1, stronger effect = lower value 0.993 | S. cerevisiae deletion strains, locus YNL322C, strain KRE1, stronger effect = lower value 1.02 | S. cerevisiae deletion strains, locus YNR052C, strain pop2, stronger effect = lower value 0.982 | S. cerevisiae deletion strains, locus YOL006C, strain TOP1, stronger effect = lower value 1.06 | S. cerevisiae deletion strains, locus YOL012C, strain htz1 1.39 | S. cerevisiae deletion strains, locus YOL147C, strain pex11, stronger effect = lower value 0.996 | S. cerevisiae deletion strains, locus YOR061W, strain CKA2, stronger effect = lower value 1.01 | S. cerevisiae deletion strains, locus YOR069W, strain VPS5, stronger effect = lower value 1.01 | S. cerevisiae deletion strains, locus YOR083W, strain WHI5 (second series), stronger effect = lower value 1.02 | S. cerevisiae deletion strains, locus YOR136W, strain idh2, stronger effect = lower value 0.987 | S. cerevisiae deletion strains, locus YOR144C, strain elg1, stronger effect = lower value 0.99 | S. cerevisiae deletion strains, locus YOR184W, strain ser1, stronger effect = lower value 0.962 | S. cerevisiae deletion strains, locus YOR316C, strain cot1, stronger effect = lower value 1 | S. cerevisiae deletion strains, locus YPL055C, strain LGE1, stronger effect = lower value 1.05 and 1.01 | S. cerevisiae deletion strains, locus YPL241C, strain CIN2, stronger effect = lower value 1.02 | S. cerevisiae deletion strains, locus YPR119W, strain clb2, stronger effect = lower value 1.01 | S. cerevisiae deletion strains, locus YPR141C, strain kar3, stronger effect = lower value 0.994 | S. cerevisiae deletion strains, locus YPR163C, strain tif3, stronger effect = lower value 0.998 | S. cerevisiae deletion strains, locus YPR167C, strain met16, stronger effect = lower value 0.998 | S. cerevisiae deletion strains, strain wtn01, stronger effect = lower value 1.02 | S. cerevisiae strains, strain wild type, stronger effect = lower value 1.02
